Laboratory results taken from PubChem BioAssay (Tox21).
Results filed as inconclusive are left out. The source made the active and inactive calls. Unless noted, the call rests on the fitted dose curve; in most records, active means well fitted curve in the direction sought with a large enough effect in the repeat runs; inconclusive means weak or mixed curves; inactive means no such curve, though single readings can be large; an effect the other way counts as inactive or inconclusive.

Key:
[1] = qHTS assay to identify small molecule antagonists of the thyroid receptor (TR) signaling pathway (AID 743065); further: nearly all actives have a fitted effect of over 55% in size
Summary of the method: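 GH3.TRE-Luc rat pituitary cells (two TREs driving luciferase) were dosed with compound, then stimulated with 1 nM T3 (final) for 23.5 h at 37 C. ONE-Glo luminescence was the read-out, with CellTiter-Fluor fluorescence as the cytotoxicity counter-screen.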

[2] = system: thyroid hormone receptor (rat, GH3 cells); test: qHTS assay to identify small molecule agonists of the thyroid receptor (TR) signaling pathway (AID 743066; calls by dose curve)
[3] = target: Estrogen receptor (Homo sapiens) (UniProt P03372); test: qHTS assay to identify small molecule antagonists of the estrogen receptor alpha (ER-alpha) signaling pathway (AID 743069; active means well fitted curve in the direction sought with a large enough effect in the signal ratio in the repeat runs, not every such curve was filed as active; the % refers to the signal ratio)
Estrogen receptor (Homo sapiens), sequence (P03372 whole entry, looked up): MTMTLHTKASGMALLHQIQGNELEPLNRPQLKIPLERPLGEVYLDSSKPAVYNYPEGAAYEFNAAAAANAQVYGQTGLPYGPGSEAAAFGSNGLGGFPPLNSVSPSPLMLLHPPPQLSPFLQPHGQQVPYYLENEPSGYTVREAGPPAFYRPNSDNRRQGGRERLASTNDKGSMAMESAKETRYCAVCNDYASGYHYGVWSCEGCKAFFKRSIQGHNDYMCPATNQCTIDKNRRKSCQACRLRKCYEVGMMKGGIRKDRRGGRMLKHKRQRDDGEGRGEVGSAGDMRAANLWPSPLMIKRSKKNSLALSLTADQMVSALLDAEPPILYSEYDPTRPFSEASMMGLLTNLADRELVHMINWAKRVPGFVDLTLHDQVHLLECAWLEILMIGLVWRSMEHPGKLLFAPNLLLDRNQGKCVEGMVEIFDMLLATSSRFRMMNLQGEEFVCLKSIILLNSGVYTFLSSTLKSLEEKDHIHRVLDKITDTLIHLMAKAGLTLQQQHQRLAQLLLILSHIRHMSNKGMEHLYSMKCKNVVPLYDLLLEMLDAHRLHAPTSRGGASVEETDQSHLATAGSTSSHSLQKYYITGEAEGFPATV
Summary of the method: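 Reporter cells (ER-alpha-bla, HEK293 background) are conditioned overnight in stripped-serum medium (2% charcoal-stripped FBS). Compound and 17beta-estradiol exposure runs 18 hr at 37C, 5% CO2.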

[4] = qHTS assay to identify small molecule antagonists of the estrogen receptor alpha (ER-alpha) signaling pathway - cell viability counter screen (AID 743074; calls by dose curve;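 further: HEK293 cells carrying ER-alpha-UAS-bla reporter stimulated with 17beta-estradiol; nearly all actives have a fitted effect of over 45% in size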)
[5] = target: Estrogen receptor (Homo sapiens) (UniProt P03372); test: qHTS assay to identify small molecule agonists of the estrogen receptor alpha (ER-alpha) signaling pathway (AID 743075; calls by dose curve;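 further: HEK293 GripTite cells with ER-alpha and UAS-driven beta-lactamase reporter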)
[6] = target: Estrogen receptor (Homo sapiens) (UniProt P03372); test: qHTS assay to identify small molecule agonists of the estrogen receptor alpha (ER-alpha) signaling pathway using the BG1 cell line (AID 743079); settings: BG1Luc4E2 cells, ERE-luciferase agonist, 22 h; further: nearly all actives have a fitted effect of over 20% in size
[7] = qHTS assay to identify small molecule antagonists of the estrogen receptor alpha (ER-alpha) signaling pathway using the BG1 cell line (AID 743080; calls by dose curve;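 further: BG1 cells stimulated with 17beta-estradiol alongside compound; nearly all actives have a fitted effect of over 25% in size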)
Summary of the method: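 BG1Luc4E2, endogenous ER-alpha, 4xERE-luc; 5 d charcoal-stripped FBS, phenol red free; 24 h plating; cpd + 17beta-estradiol 21.5 h, 37 C/5% CO2; CellTiter-Fluor viability 30 min, then ONE-Glo luciferase 30 min RT.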

[8] = qHTS assay to identify small molecule antagonists of the estrogen receptor alpha (ER-alpha) signaling pathway using the BG1 cell line - cell viability counter screen (AID 743081);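 further: compound given together with 17beta-estradiol as the ER stimulus; nearly all actives have a fitted effect of over 45% in size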
[9] = target: Aromatase (Homo sapiens) (UniProt P11511); test: qHTS assay to identify aromatase inhibitors (AID 743083); further: nearly all actives have a fitted effect of over 55% in size
Aromatase (Homo sapiens), sequence (P11511 whole entry, looked up): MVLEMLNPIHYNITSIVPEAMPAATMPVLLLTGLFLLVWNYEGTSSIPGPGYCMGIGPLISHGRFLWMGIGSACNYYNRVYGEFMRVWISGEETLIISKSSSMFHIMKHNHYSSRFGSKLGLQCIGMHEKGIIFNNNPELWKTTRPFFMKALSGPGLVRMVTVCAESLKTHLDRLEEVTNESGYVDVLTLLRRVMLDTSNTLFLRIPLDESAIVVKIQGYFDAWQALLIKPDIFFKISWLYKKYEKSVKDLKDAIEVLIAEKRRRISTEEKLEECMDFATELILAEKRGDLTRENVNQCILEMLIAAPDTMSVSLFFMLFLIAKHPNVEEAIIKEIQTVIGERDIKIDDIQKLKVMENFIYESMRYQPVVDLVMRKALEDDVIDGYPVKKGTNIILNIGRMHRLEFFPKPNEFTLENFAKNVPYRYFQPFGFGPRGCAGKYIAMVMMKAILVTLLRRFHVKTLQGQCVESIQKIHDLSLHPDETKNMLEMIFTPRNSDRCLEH

[10] = qHTS assay to identify aromatase inhibitors - cell viability counter screen (AID 743084);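 further: cells stimulated with testosterone during compound exposure; nearly all actives have a fitted effect of over 55% in size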
[11] = target: Aryl hydrocarbon receptor (Homo sapiens) (UniProt P35869); test: qHTS assay to identify small molecule that activate the aryl hydrocarbon receptor (AhR) signaling pathway (AID 743085);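 further: HG2L7.5c1 human HepG2 liver cells with stably integrated DRE-driven firefly reporter; nearly all actives have a fitted effect of over 15% in size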
Aryl hydrocarbon receptor (Homo sapiens), sequence (P35869 whole entry, looked up): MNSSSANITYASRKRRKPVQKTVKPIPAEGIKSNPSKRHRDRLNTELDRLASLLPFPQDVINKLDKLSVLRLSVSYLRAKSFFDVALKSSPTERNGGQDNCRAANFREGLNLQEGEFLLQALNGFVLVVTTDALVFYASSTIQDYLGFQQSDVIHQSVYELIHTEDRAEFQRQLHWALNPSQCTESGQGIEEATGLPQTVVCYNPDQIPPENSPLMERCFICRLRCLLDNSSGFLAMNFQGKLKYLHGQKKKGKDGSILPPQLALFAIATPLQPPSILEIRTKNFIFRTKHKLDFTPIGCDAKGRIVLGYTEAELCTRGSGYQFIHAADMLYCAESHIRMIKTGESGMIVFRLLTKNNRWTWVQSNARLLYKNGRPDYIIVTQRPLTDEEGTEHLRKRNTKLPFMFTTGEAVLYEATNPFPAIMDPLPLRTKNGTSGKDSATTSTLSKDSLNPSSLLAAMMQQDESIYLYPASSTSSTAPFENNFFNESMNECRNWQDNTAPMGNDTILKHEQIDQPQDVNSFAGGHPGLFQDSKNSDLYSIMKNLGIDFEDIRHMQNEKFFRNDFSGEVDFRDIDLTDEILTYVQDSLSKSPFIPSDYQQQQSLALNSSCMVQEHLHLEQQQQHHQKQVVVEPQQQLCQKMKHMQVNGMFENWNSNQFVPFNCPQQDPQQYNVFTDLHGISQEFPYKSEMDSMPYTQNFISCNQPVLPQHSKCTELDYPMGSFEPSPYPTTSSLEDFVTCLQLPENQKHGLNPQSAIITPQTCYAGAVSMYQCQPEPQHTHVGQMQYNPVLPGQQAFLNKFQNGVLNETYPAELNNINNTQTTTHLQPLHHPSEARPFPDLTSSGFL
Summary of the method: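 Luminescence (ONE-Glo) from a dioxin-responsive-element luciferase reporter in HG2L7.5c1 HepG2 cells after 24 hr compound exposure at 37C; viability measured by CellTiter-Fluor fluorescence beforehand.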

[12] = qHTS assay to identify small molecule that activate the aryl hydrocarbon receptor (AhR) signaling pathway - cell viability counter screen (AID 743086);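 further: HepG2 liver cells carrying the AhR DRE luciferase reporter; nearly all actives have a fitted effect of over 45% in size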
Summary of the method: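 HepG2-AhR-luc (HG2L7.5c1) cells, 4000/well, treated 24 h at 37 C with compound; viability measured as CellTiter-Fluor fluorescence after 30 min in the same wells as the luciferase read.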

[13] = target: Peroxisome proliferator-activated receptor gamma (Homo sapiens) (UniProt P37231); test: qHTS assay to identify small molecule agonists of the peroxisome proliferator-activated receptor gamma (PPARg) signaling pathway (AID 743094; active means well fitted activation curve with a large enough effect in the signal ratio in the repeat runs, not every such curve was filed as active; the % refers to the signal ratio)
Peroxisome proliferator-activated receptor gamma (Homo sapiens), sequence (P37231 whole entry, looked up): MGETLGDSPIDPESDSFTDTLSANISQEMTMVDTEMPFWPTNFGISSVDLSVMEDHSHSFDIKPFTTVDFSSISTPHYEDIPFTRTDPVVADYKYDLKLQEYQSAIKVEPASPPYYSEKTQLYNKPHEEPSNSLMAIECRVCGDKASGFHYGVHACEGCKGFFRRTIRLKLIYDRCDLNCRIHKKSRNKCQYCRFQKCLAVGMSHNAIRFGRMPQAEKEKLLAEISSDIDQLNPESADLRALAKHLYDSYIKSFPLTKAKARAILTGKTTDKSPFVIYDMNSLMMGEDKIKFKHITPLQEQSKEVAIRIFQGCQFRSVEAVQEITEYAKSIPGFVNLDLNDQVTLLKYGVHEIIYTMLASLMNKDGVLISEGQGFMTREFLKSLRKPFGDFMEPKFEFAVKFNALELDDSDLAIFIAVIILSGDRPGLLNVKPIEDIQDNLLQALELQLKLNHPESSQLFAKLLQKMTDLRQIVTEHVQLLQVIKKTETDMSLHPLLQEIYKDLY
Summary of the method: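 Compounds dissolved in DMSO were added to PPARg UAS-bla HEK293H cells for 17 h at 37C, and reporter expression was quantified by fluorescence intensity after 1 h with LiveBLAzer B/G FRET substrate.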

[14] = qHTS assay for small molecule agonists of the antioxidant response element (ARE) signaling pathway - cell viability counter screen (AID 743203; calls by dose curve; further: nearly all actives have a fitted effect of over 55% in size)
Summary of the method: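 Following 16 hrs of compound treatment at 37C, HepG2 cells with an ARE-controlled beta-lactamase gene were lysed with CellTiter-Glo. Luminescence was read after 30 min at room temperature.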

[15] = qHTS assay for small molecule activators of the heat shock response signaling pathway - cell viability counter screen (AID 743209); further: nearly all actives have a fitted effect of over 50% in size
Summary of the method: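 Readout: CellTiter-Glo luminescence, 30 min at room temperature. System: HSE-bla HeLa cells, 1500/well, plated overnight. Treatment: compounds in DMSO, 5 h at 37 C.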

[16] = qHTS assay for small molecule activators of the heat shock response signaling pathway (AID 743210; active means well fitted activation curve with a large enough effect in the signal ratio in the repeat runs, with a control signal flat, not every such curve was filed as active; the % refers to the signal ratio;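 further: HeLa cells with beta-lactamase reporter driven by heat shock elements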)
Summary of the method: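 Quantitative high-throughput format using an engineered HeLa line in which heat shock response elements drive beta-lactamase; after 5 h with compound, cells received a B/G FRET substrate and fluorescence was read.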

[17] = qHTS assay to identify small molecule agonists of the peroxisome proliferator-activated receptor delta (PPARd) signaling pathway - cell viability counter screen (AID 743211); further: nearly all actives have a fitted effect of over 55% in size
Summary of the method: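 Viability was measured as CellTiter-Glo luminescence (30 min, room temperature) in the same wells as the beta-lactamase readout. GeneBLAzer PPARd UAS-bla HEK293H cells received compound after 5 h plating and were incubated 17 h at 37 C.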

[18] = target: Peroxisome proliferator-activated receptor gamma (Homo sapiens) (UniProt P37231); test: qHTS assay to identify small molecule antagonists of the peroxisome proliferator-activated receptor gamma (PPARg) signaling pathway (AID 743191; calls by dose curve; further: nearly all actives have a fitted effect of over 30% in size)
Summary of the method: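 GeneBLAzer PPARg UAS-bla HEK293H cells, 5 h post-plating, exposed to compounds 17 h at 37C. LiveBLAzer B/G FRET substrate added for 1 h at room temperature; beta-lactamase reporter read by fluorescence intensity.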

[19] = qHTS assay to identify small molecule antagonists of the peroxisome proliferator-activated receptor gamma (PPARg) signaling pathway - cell viability counter screen (AID 743194); settings: Potency: co-treated with 50 nM rosiglitazone; further: nearly all actives have a fitted effect of over 55% in size
Summary of the method: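 Cytotoxicity counter screen in PPARg-bla HEK293H cells, same wells as reporter assay. Compounds plus 50 nM rosiglitazone (final) for 17 h at 37 C, then viability read by CellTiter-Glo luminescence.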

[20] = qHTS assay for small molecule agonists of the antioxidant response element (ARE) signaling pathway (AID 743202; active means well fitted activation curve with a large enough effect in the signal ratio in the repeat runs, not every such curve was filed as active; the % refers to the signal ratio)
Summary of the method: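 Agonist mode reporter screen: HepG2 cells with ARE-controlled beta-lactamase are incubated with test compounds for 16 h at 37 C, and beta-lactamase activity is measured as fluorescence of cleaved B/G FRET substrate.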
On the % scale 0 is the no-effect control and ±100 the full control effect.

O=[N+]([O-])c1ccc(CBr)cc1
inactive: Potency [1] | Potency [2] | Potency [3] | outcome [4] | Potency [5] | activation ([6]; at 95 µM (top of the series)) 2.58% | Potency [7] | Potency [8] | Potency [9] | Potency [10] | Potency [11] | outcome [12] | outcome [13] | Potency [14] | Potency [15] | outcome [16] | Potency [17]

O=C(NCO)NCO
inactive: Potency [1] | Potency [2] | Potency [3] | outcome [4] | Potency [5] | activation ([6]; at 95 µM (top of the series)) 2.29% | Potency [7] | Potency [8] | Potency [9] | Potency [11] | outcome [12] | outcome [13] | Potency [18] | Potency [19] | Potency [20] | outcome [16] | Potency [17]

CNNC
inactive: Potency [1] | Potency [2] | Potency [3] | outcome [4] | Potency [5] | activation ([6]; at 95 µM (top of the series)) -3.86% | Potency [7] | Potency [8] | Potency [9] | Potency [10] | Potency [11] | outcome [12] | outcome [13] | Potency [14] | Potency [15] | outcome [16] | Potency [17]

CC1CN1P(=O)(N1CC1C)N1CC1C (stereo unspecified)
inactive: Potency [1] | Potency [2] | Potency [3] | outcome [4] | Potency [5] | activation ([6]; at 70.3 µM (top of the series)) -10.3% | Potency [7] | Potency [8] | Potency [9] | Potency [10] | Potency [11] | outcome [12] | Potency [18] | Potency [14] | Potency [15] | Potency [17]

O=C1OC(c2ccc(O)c(S(=O)(=O)O)c2)(c2ccc(O)c(S(=O)(=O)O)c2)c2c(Br)c(Br)c(Br)c(Br)c21
inactive: Potency [1] | Potency [2] | Potency [3] | outcome [4] | Potency [5] | activation ([6]; at 70.3 µM (top of the series)) -0.304% | Potency [7] | Potency [9] | Potency [10] | Potency [11] | outcome [12] | outcome [13] | Potency [18] | Potency [19] | Potency [14] | Potency [15] | outcome [16] | Potency [17]

C#CCN1C(=O)COc2cc(F)c(N3C(=O)C4=C(CCCC4)C3=O)cc21
inactive: Potency [1] | Potency [2] | Potency [3] | outcome [4] | Potency [5] | activation ([6]; at 70.3 µM (top of the series)) -23.7% | Potency [7] | Potency [8] | Potency [9] | Potency [10] | Potency [11] | outcome [12] | outcome [13] | Potency [15] | outcome [16] | Potency [17]

C=C(C)CN(CC)c1c([N+](=O)[O-])cc(C(F)(F)F)cc1[N+](=O)[O-]
inactive: Potency [1] | Potency [2] | Potency [3] | outcome [4] | Potency [5] | activation ([6]; at 70.3 µM (top of the series)) 11.3% | Potency [8] | Potency [9] | Potency [10] | Potency [11] | outcome [12] | outcome [13] | Potency [18] | Potency [20] | Potency [14] | Potency [15] | Potency [17]

CCC(Cl)[N+](=O)[O-] (stereo unspecified)
inactive: Potency [1] | Potency [2] | Potency [3] | outcome [4] | Potency [5] | activation ([6]; at 95 µM (top of the series)) -4.86% | Potency [7] | Potency [8] | Potency [9] | Potency [10] | Potency [11] | outcome [12] | outcome [13] | Potency [20] | Potency [14] | Potency [15] | outcome [16] | Potency [17]
